What all share (test): DAPPL (digital affinity profiling via proximity ligation, sequencing); 10 mM Tris-HCl pH 7.5, 50 mM NaCl, 1 mM DTT, 4% glycerol, room temperature, 30 min; GST-TFs on glutathione beads, 16-mer random dsDNA library, 0.1% formaldehyde crosslink after washing; high values mean tight binding
Holding throughout (conditions): protein: recombinant; tags: N-terminal GST; dsDNA, one strand shown

One experiment concerns the target T1, FLI1 (Homo sapiens, UniProt Q01543 1-452).
T1 sequence: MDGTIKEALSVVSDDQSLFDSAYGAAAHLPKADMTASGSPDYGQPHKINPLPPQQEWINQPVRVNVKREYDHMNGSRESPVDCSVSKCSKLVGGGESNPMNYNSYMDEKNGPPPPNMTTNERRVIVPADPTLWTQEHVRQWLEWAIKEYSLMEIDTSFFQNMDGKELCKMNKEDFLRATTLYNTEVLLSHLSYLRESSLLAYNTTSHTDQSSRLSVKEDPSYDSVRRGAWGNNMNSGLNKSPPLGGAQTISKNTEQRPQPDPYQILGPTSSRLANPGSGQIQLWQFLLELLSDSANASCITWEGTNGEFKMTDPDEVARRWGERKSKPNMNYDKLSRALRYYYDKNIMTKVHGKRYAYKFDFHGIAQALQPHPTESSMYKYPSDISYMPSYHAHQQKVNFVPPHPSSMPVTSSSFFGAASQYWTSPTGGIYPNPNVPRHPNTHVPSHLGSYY
The essentials:
(§1)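 Pools were built from human transcription factors expressed in yeast as GST fusions, captured on glutathione beads and DNA-barcoded, along with a tag-only sample. Incubation with 200 nmole of a 16-mer random double-stranded DNA library lasted 30 min at room temperature in Tris/NaCl/DTT/glycerol buffer, and was followed by washing, 0.1% formaldehyde crosslinking, proximity ligation, PCR amplification and Illumina NextSeq500 sequencing. Binding signal is the quotient of each hexamer's read frequency for a factor and its frequency for the tag-only sample.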

For another experiment, the target named is T2, ELK1 (Homo sapiens, UniProt P19419 1-428).
T2 sequence: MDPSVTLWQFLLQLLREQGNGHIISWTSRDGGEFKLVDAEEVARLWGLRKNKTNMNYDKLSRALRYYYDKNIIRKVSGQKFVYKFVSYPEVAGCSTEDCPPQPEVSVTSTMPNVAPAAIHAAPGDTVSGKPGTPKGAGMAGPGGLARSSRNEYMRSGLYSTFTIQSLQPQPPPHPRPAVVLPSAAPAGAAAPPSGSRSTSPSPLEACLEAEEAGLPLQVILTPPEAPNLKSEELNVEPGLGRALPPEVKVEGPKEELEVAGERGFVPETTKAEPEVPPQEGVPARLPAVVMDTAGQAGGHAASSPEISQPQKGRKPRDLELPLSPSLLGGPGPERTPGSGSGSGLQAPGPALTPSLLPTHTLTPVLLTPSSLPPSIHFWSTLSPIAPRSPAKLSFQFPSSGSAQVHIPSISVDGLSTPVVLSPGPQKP
The essentials:
as §1

A further experiment has as its target T3, GABPA (Homo sapiens, UniProt Q06546 1-454).
T3 sequence: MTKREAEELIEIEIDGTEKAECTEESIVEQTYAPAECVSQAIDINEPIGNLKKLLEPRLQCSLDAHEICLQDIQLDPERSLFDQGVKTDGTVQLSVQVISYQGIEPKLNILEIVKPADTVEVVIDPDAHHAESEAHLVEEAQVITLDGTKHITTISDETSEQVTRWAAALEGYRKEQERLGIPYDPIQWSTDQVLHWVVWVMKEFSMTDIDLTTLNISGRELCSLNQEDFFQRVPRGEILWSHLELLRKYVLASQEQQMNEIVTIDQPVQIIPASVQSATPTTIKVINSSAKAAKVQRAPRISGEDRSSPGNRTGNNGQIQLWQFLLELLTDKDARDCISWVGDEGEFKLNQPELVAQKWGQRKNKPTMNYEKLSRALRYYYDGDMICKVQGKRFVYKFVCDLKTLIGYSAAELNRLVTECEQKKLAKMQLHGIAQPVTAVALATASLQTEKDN
The essentials: as §1

In the next experiment the target is T4, ERG (Homo sapiens, UniProt P11308 1-479).
T4 sequence: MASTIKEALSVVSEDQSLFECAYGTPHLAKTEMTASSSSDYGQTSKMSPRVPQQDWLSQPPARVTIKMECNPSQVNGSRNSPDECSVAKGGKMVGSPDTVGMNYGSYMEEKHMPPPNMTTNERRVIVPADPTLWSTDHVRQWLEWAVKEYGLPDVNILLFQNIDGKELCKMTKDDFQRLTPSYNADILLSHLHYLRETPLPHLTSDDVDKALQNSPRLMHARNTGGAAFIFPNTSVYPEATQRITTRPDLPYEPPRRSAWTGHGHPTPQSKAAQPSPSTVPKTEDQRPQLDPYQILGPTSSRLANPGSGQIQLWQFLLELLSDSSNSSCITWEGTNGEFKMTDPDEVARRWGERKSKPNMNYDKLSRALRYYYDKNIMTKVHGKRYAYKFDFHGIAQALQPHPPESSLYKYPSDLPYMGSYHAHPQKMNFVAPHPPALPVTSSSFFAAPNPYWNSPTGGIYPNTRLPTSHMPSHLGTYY
The essentials:
as §1

The target of another experiment is ELF1 (Homo sapiens, UniProt P32519 1-619). The essentials:
as §1

For a further experiment, the target named is T5, EHF (Homo sapiens, UniProt Q9NZC4 1-300).
T5 sequence: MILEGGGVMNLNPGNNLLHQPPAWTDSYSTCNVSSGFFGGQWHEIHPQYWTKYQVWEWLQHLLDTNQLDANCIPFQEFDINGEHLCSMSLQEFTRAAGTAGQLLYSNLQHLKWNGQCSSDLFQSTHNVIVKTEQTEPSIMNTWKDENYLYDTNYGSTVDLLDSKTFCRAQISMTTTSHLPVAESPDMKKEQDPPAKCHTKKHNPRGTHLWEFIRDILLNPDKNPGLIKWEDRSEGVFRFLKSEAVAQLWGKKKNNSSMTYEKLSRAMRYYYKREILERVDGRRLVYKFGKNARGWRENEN
The essentials:
as §1

A further experiment concerns the target SPI1 (Homo sapiens, UniProt P17947 1-270). The essentials:
as §1

In the next experiment the target is SPIB (Homo sapiens, UniProt Q01892 1-262). Summed up: as §1
A further experiment concerns the target T6, ELK3 (Homo sapiens, UniProt P41970 1-407).
T6 sequence: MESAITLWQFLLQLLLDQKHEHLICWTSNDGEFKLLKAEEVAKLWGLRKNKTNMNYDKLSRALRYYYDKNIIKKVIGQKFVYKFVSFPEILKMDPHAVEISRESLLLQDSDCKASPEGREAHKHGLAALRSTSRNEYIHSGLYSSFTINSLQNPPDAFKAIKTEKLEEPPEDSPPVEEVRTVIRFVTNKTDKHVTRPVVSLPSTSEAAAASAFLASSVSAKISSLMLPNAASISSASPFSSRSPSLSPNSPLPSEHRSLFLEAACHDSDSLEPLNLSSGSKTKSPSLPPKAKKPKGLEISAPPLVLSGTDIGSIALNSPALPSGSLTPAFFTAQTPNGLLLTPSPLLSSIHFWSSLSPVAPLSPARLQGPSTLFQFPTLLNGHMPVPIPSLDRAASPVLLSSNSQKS
Summed up:
as §1

Chain of ELF1 (P32519 whole entry): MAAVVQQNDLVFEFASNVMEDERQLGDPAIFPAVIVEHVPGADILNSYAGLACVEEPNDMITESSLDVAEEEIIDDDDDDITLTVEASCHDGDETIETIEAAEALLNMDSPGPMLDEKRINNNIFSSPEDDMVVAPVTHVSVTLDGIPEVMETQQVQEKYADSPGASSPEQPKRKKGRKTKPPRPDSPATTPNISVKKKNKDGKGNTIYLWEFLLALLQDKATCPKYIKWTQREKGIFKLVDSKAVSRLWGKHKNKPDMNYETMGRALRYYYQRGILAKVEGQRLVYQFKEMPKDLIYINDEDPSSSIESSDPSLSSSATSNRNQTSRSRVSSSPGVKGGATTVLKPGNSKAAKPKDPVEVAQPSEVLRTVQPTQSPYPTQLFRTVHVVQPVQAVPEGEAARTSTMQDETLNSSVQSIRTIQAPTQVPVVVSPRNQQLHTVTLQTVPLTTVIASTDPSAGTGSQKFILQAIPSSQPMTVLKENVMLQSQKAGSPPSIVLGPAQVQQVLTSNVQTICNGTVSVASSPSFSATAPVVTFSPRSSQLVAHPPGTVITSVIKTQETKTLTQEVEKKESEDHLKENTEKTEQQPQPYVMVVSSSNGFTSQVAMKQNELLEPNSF
Chain of SPIB (Q01892 whole entry): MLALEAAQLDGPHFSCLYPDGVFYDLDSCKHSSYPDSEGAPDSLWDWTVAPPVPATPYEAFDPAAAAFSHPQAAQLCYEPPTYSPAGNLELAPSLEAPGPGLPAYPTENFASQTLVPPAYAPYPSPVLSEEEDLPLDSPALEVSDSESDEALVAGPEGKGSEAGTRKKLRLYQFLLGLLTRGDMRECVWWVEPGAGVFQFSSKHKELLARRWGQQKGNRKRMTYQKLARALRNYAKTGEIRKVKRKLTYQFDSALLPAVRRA

GTATCT: the binding signal with FLI1 is 1.23 fold enrichment (6-mer frequency, TF over GST control); in the experiment with ELK1, 1.19 fold enrichment (6-mer frequency, TF over GST control); with GABPA, 1.17 fold enrichment (6-mer frequency, TF over GST control); with ERG, 1.14 fold enrichment (6-mer frequency, TF over GST control); in the experiment with ELF1, 1.18 fold enrichment (6-mer frequency, TF over GST control); in the experiment with EHF, 1.09 fold enrichment (6-mer frequency, TF over GST control). In addition, the binding signal is 1.1 fold enrichment (6-mer frequency, TF over GST control) in the experiment with SPI1; 1.25 fold enrichment (6-mer frequency, TF over GST control) in the experiment with SPIB; 1.09 fold enrichment (6-mer frequency, TF over GST control) in the experiment with ELK3.
On to CCAAAA, for which the binding signal in the experiment with FLI1 is 1.09 fold enrichment (6-mer frequency, TF over GST control); with ELK1, 1.13 fold enrichment (6-mer frequency, TF over GST control); with GABPA, 1.16 fold enrichment (6-mer frequency, TF over GST control); with ERG, 1.12 fold enrichment (6-mer frequency, TF over GST control); with ELF1, 1.17 fold enrichment (6-mer frequency, TF over GST control); in the experiment with EHF, 1.15 fold enrichment (6-mer frequency, TF over GST control). In addition, the binding signal in the experiment with SPI1 was 1.29 fold enrichment (6-mer frequency, TF over GST control); with SPIB, 1.12 fold enrichment (6-mer frequency, TF over GST control); with ELK3, 1.13 fold enrichment (6-mer frequency, TF over GST control).
With TACGCG, the binding signal with FLI1 was 1.12 fold enrichment (6-mer frequency, TF over GST control); with ELK1 it was 1.14 fold enrichment (6-mer frequency, TF over GST control); in the experiment with GABPA, 1.24 fold enrichment (6-mer frequency, TF over GST control); with ERG it was 1.14 fold enrichment (6-mer frequency, TF over GST control); in the experiment with ELF1, 1.12 fold enrichment (6-mer frequency, TF over GST control); in the experiment with EHF, 1.06 fold enrichment (6-mer frequency, TF over GST control). Also, the binding signal with SPI1 was 1.12 fold enrichment (6-mer frequency, TF over GST control); with SPIB it was 1.13 fold enrichment (6-mer frequency, TF over GST control); in the experiment with ELK3, 1.28 fold enrichment (6-mer frequency, TF over GST control).
Turning to TTTTTC, the binding signal was 1.21 fold enrichment (6-mer frequency, TF over GST control) with FLI1; 1.15 fold enrichment (6-mer frequency, TF over GST control) with ELK1; 1.32 fold enrichment (6-mer frequency, TF over GST control) in the experiment with GABPA; 1.14 fold enrichment (6-mer frequency, TF over GST control) with ERG; 1.22 fold enrichment (6-mer frequency, TF over GST control) in the experiment with ELF1; 1.23 fold enrichment (6-mer frequency, TF over GST control) with EHF. In addition, the binding signal in the experiment with SPI1 is 1.33 fold enrichment (6-mer frequency, TF over GST control); with SPIB it was 1.14 fold enrichment (6-mer frequency, TF over GST control); in the experiment with ELK3, 1.39 fold enrichment (6-mer frequency, TF over GST control).
For the sequence CACTTT, the binding signal with FLI1 is 1.25 fold enrichment (6-mer frequency, TF over GST control); in the experiment with ELK1, 1.33 fold enrichment (6-mer frequency, TF over GST control); in the experiment with GABPA, 1.21 fold enrichment (6-mer frequency, TF over GST control); with ERG it was 1.26 fold enrichment (6-mer frequency, TF over GST control); in the experiment with ELF1 it was 1.35 fold enrichment (6-mer frequency, TF over GST control); with EHF it was 1.36 fold enrichment (6-mer frequency, TF over GST control). For the same sequence, the binding signal with SPI1 was 1.39 fold enrichment (6-mer frequency, TF over GST control); with SPIB, 1.37 fold enrichment (6-mer frequency, TF over GST control); in the experiment with ELK3, 1.29 fold enrichment (6-mer frequency, TF over GST control).
Regarding TCGCCT, the binding signal was 1.32 fold enrichment (6-mer frequency, TF over GST control) with FLI1; 1.36 fold enrichment (6-mer frequency, TF over GST control) in the experiment with ELK1; 1.2 fold enrichment (6-mer frequency, TF over GST control) in the experiment with GABPA; 1.31 fold enrichment (6-mer frequency, TF over GST control) with ERG; 1.21 fold enrichment (6-mer frequency, TF over GST control) with ELF1; 1.34 fold enrichment (6-mer frequency, TF over GST control) in the experiment with EHF. Moreover, the binding signal with SPI1 is 1.16 fold enrichment (6-mer frequency, TF over GST control); with SPIB, 1.23 fold enrichment (6-mer frequency, TF over GST control); with ELK3, 1.15 fold enrichment (6-mer frequency, TF over GST control).
ATGGAT: the binding signal is 1.06 fold enrichment (6-mer frequency, TF over GST control) in the experiment with FLI1; 1.11 fold enrichment (6-mer frequency, TF over GST control) with ELK1; 1.18 fold enrichment (6-mer frequency, TF over GST control) in the experiment with GABPA; 1.08 fold enrichment (6-mer frequency, TF over GST control) in the experiment with ERG; 1.04 fold enrichment (6-mer frequency, TF over GST control) with ELF1; 1.09 fold enrichment (6-mer frequency, TF over GST control) with EHF. Besides, the binding signal was 1.06 fold enrichment (6-mer frequency, TF over GST control) in the experiment with SPI1; 1.14 fold enrichment (6-mer frequency, TF over GST control) with SPIB; 1.2 fold enrichment (6-mer frequency, TF over GST control) with ELK3.
On to TAAATT, for which the binding signal in the experiment with FLI1 was 1.26 fold enrichment (6-mer frequency, TF over GST control); with ELK1, 1.22 fold enrichment (6-mer frequency, TF over GST control); with GABPA it was 1.2 fold enrichment (6-mer frequency, TF over GST control); with ERG it was 1.22 fold enrichment (6-mer frequency, TF over GST control); with ELF1 it was 1.27 fold enrichment (6-mer frequency, TF over GST control); with EHF, 1.32 fold enrichment (6-mer frequency, TF over GST control). The binding signal with SPI1 was 1.22 fold enrichment (6-mer frequency, TF over GST control); in the experiment with SPIB, 1.3 fold enrichment (6-mer frequency, TF over GST control); with ELK3, 1.31 fold enrichment (6-mer frequency, TF over GST control).
